Assay outcomes as filed in PubChem BioAssay.
ALR inh – human ALR oxidase inhibition via reduced H2O2; P55789; purified ALR, DTT oxidation, H2O2 HRP-luminol luminescence; inhibition, % (concentration not given with the values); hit rate 3.8% among 290,000;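 active = mean replicate inhibition above about 79%, with every replicate also reaching it, limit read from the data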
Target sequence (P55789 whole entry, looked up): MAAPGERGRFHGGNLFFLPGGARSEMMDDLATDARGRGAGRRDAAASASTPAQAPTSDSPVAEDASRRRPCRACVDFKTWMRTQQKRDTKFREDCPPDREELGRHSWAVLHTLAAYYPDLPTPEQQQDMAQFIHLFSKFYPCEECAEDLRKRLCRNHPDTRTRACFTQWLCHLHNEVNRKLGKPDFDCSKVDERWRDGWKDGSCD
CendR NRP1 mod – NRP-1/CendR interaction modulation; inhibition, % at 25 µM; AID 602438; FAM-RPARPAR peptide binding to NRP-1, fluorescence polarization; hit rate 0.85% among 360,000; O14786;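 active = inhibition or corrected inhibition above about 18%, plus a signal ratio from 0.5 to 1.5, limit read from the data, passing the limit was not always enough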
ERp5 inh – blocks human ERp5 reductase activity on insulin. Q15084. ERp5 insulin aggregation, absorbance 650 nm, 90 min. inhibition, % at 9.99 µM. hit rate 0.05% among 350,000;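 active = mean replicate inhibition above about 25%, with every replicate also reaching it, limit read from the data, passing the limit was not always enough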
Target sequence (Q15084 whole entry, looked up): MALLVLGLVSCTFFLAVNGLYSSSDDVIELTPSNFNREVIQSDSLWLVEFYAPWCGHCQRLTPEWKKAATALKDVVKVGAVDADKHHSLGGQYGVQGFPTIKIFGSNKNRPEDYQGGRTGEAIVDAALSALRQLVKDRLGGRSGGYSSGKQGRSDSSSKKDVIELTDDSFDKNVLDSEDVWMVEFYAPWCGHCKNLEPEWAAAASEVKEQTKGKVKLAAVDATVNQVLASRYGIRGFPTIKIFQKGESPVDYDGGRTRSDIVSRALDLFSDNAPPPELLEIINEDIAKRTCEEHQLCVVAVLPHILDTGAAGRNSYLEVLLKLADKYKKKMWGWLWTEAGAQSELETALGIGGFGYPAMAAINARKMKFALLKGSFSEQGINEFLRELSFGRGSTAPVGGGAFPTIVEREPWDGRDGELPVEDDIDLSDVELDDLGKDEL
PglD inh – blocks C. jejuni PglD acetyltransferase activity. purified PglD enzyme, DTNB colorimetric CoA detection. inhibition, % at 12.5 µM. hit rate 0.098% among 360,000. AID 602405; in the data active = inhibition above about 16%, passing the limit was not always enough
PDI turbidity – inhibitors of human protein disulfide isomerase | inhibition, % at 10 µM | P07237 | PDI insulin aggregation turbidity, A650, 90 min | hit rate 0.052% among 350,000;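 active = mean inhibition across replicates of 30% or more, whatever share of single replicates reach that level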
ARNT-TACC3 inh – ARNT/TACC3 interaction disruption; AlphaScreen His-ARNT PAS-B/GST-TACC3 binding, luminescence; TACC3 fragment carries E629A point mutation; inhibition, % at 9.99 µM; Q9Y6A5; AID 623870; hit rate 0.66% among 390,000;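 active = mean inhibition of replicates at least 50% and at least half of replicates each reaching 50%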
Numbers stand for hits; – = inactive; · = not tested or not shown. Only a selection was taken, and hits are over-represented in it overall.

SMILES | ALR inh | CendR NRP1 mod | ERp5 inh | PglD inh | PDI turbidity | ARNT-TACC3 inh
O=C(CN1C(=O)NC2(CCCC2)C1=O)Nc1cc(Cl)ccc1N1CCCC1 | 87 | – | – | – | – | ·
COc1cccc(/C=N/NC(=O)C(=O)NCc2cccnc2)c1O | – | – | · | – | – | –
CCOc1cc(/C=N/NC(=O)C(=O)N2CCCC2)ccc1O | 99 | – | – | · | – | –
CC(=O)Nc1ccc(Oc2nc(-c3ccccn3)nc3ccccc23)cc1 | · | – | – | · | – | 58
C/C=C/c1cccc(-c2nc(C(=O)N(C)C)cc3c2[C@@H](CCO)N([S@](=O)C(C)(C)C)C3)c1 | · | · | – | · | · | ·
Cn1c(-c2ccccc2)cnc1SCC(N)=O | – | – | · | – | – | –
CC(C)Sc1nsc2nc(=O)c(/C=C3\C=Nc4ccccc43)c(N)n12 | – | – | – | – | – | –
O=C(C[C@H]1C[C@@H]2c3cc(NC(=O)c4cccnc4)ccc3O[C@@H]2[C@@H](CO)O1)NC1CCCC1 | · | · | – | · | · | ·
COc1cccc(C=Nc2ccc3c(c2)OCCO3)c1O | 87 | – | · | – | – | –
O=C(NCc1ccc(Cl)cc1)c1ccc(CNc2c(N3CCCC3)c(=O)c2=O)cc1 | · | – | – | · | – | –
CN(C)C(=O)C[C@@H]1CC[C@H]2[C@@H](COc3ccc(NC(=O)c4cnccn4)cc3C(=O)N2C)O1 | · | · | – | – | · | –
COc1ccc(CCNC(=O)COc2cccc(-n3cnnn3)c2)cc1 | · | 17.7 | – | – | – | –
CCCCC1=CC2=C(c3ccco3)C(=O)C(C)(OC(=O)c3ccc(OC)cc3)C(=O)C2=CN1CCOC (stereo unspecified) | – | 28 | · | – | – | –
C[C@@H]1CN([C@@H](C)CO)C(=O)c2cccc(NC(=O)Nc3ccc4c(c3)OCO4)c2O[C@@H]1CN(C)C | · | · | – | – | · | –
OC[C@@H]1[C@H](c2ccc(-c3cccnc3)cc2)[C@@H]2CN(CC3CCOCC3)CCCCN12 | · | · | – | – | · | –
COc1ccc(CNC(=S)Nc2ccc(-c3ccccc3)cc2)cc1 | 95 | – | – | – | – | –
C[C@@H]1CN([C@@H](C)CO)C(=O)c2cc(-c3ccccc3F)cnc2O[C@H]1CN(C)C(=O)NC1CCCC1 | · | · | – | – | · | –
CCNC(=O)Nc1ccc2c(c1)C(=O)N(C)[C@@H]1CC[C@@H](CC(=O)N[C@H](C)c3ccccc3)O[C@H]1CO2 | · | · | – | – | · | –
CC1(c2nnc(-c3ccc(Cl)cc3)o2)CC(c2cccc(Cl)c2)=NO1 (stereo unspecified) | · | 25 | – | – | – | –
O=C1CC(NNc2ccccc2)C(=O)N1c1ccccc1 (stereo unspecified) | 100 | – | – | · | – | –
Cc1ccc(S(=O)(=O)N(C)C[C@H]2OCCCC[C@@H](C)Oc3ccc(NS(=O)(=O)c4ccc(F)cc4)cc3C(=O)N([C@@H](C)CO)C[C@H]2C)cc1 | · | · | – | – | · | –
COc1ccccc1N1CCN(C(=O)CCn2c(=O)[nH]c3ccsc3c2=O)CC1 | – | – | · | – | – | –
CCOc1ccccc1N1C(=O)CC(Nc2ccc(N3CCOCC3)cc2)C1=O (stereo unspecified) | 98 | – | – | – | – | –
C=CCn1c(SCc2nc3sc(C(=O)O)c(C)c3c(=O)[nH]2)nnc1-c1ccccc1 | – | – | · | · | – | ·
CCOc1ccc(CNc2nc3ccccc3n2C)cc1 | – | – | – | – | – | –
SMILES | ALR inh | CendR NRP1 mod | ERp5 inh | PglD inh | PDI turbidity | ARNT-TACC3 inh
O=C(CN(c1cccc(Cl)c1)S(=O)(=O)c1ccc(Cl)cc1)NCc1ccccn1 | – | – | – | – | – | 47
Nc1c(N2CCN(c3ccccc3)CC2)c2ccccc2oc1=O | 98 | – | · | – | – | –
Cc1c(Cl)cnc(NC(=O)COC(=O)[C@H](C)NC(=O)c2ccccc2)c1Cl | · | 26 | – | – | – | –
CCCc1cc(=O)oc2cc(C)cc(OCc3nn[nH]n3)c12 | – | – | · | – | – | –
C[C@@H]1CN([C@H](C)CO)C(=O)c2cc(N(C)C)ccc2O[C@@H](C)CCCCO[C@H]1CN(C)C(=O)CCC(F)(F)F | · | · | – | – | · | –
COc1ccc(-n2nnc3c(SCC(=O)Nc4ccc5c(c4)OCCO5)ncnc32)cc1 | 98.6 | · | · | · | · | ·
COC(=O)[C@H](Cc1ccccc1)N1C(=O)O[C@@H](Cc2ccccc2)[C@H]1/C=C/C1CC1 | · | · | – | · | · | ·
CCNc1nc(NCC)n2c(SCC(=O)Nc3ccc(Br)cc3F)nnc2n1 | 98 | – | – | – | – | –
COc1cc(-c2nc(CN3CCCCC3CCNC(C)=O)c(C)o2)ccc1F (stereo unspecified) | – | – | – | · | – | –
O=C(CSc1n[nH]c(-c2ccccn2)n1)Nc1ccccc1F | – | – | – | – | – | 53.7
Cc1ccc(S(=O)(=O)NNC(=O)CCC(=O)Nc2ccccc2)cc1 | – | – | · | – | – | –
COc1cccc(-c2nc(CS(=O)(=O)CC(=O)NC3CCCC3)c(C)o2)c1 | 98 | – | – | – | – | –
COc1ccc(S(=O)(=O)Nc2ccc3c(c2)C(=O)N([C@@H](C)CO)C[C@H](C)[C@@H](CN(C)Cc2ccc(-c4ccccc4)cc2)O3)cc1 | · | · | – | – | · | –
Cc1ccc(C(=O)NCC(=O)OC(C)C(=O)Nc2ccc(N(C)C)cc2)s1 (stereo unspecified) | 99.2 | – | – | – | – | –
Nc1cccc(Nc2ccccc2)c1 | 99.2 | – | – | · | – | ·
Cc1ccc(N2C(=O)CSC2c2cccnc2)cc1F (stereo unspecified) | 100 | – | · | – | – | –
Nc1nc(CN2CCCCCC2)nc(Nc2ccccc2)n1 | – | – | · | – | – | 52
CC(C)NC(=O)N(C)C[C@@H]1Oc2ccc(N(C)C)cc2CC(=O)N([C@H](C)CO)C[C@H]1C | · | · | – | – | · | 48
COc1ccc2c3c(n(C)c2c1)[C@@H](CO)N(CC1CC1)CC31CN(S(=O)(=O)c2cccs2)C1 | · | · | – | · | · | ·
COc1cccc(/C=N/n2c(-c3n[nH]c4c3CCC4)n[nH]c2=S)c1OC | – | – | – | · | – | –
COc1ccccc1NC(=O)C(C)Nc1ccc(C)c(Cl)c1 (stereo unspecified) | · | – | – | · | – | –
CCOC(=O)Cc1cnc(NC(=O)NC(C(=O)OCC)(c2ccccc2)C(F)(F)F)s1 (stereo unspecified) | – | 37 | · | – | – | –
Cc1ccc(NC(=O)CCCC(=O)O)c(Br)c1 | – | – | · | – | – | –
COc1ccc2c3c([nH]c2c1)[C@H](CO)N(C(=O)C1CCOCC1)CC31CCN(Cc2nccs2)CC1 | · | · | 84 | · | · | ·
CC(=O)Nc1ccc(Nc2nc3ccccc3nc2NS(=O)(=O)c2ccccc2)cc1 | 98 | – | – | – | – | –
SMILES | ALR inh | CendR NRP1 mod | ERp5 inh | PglD inh | PDI turbidity | ARNT-TACC3 inh
COc1ccc(S(=O)(=O)N(C)C[C@H]2Oc3c(NC(=O)c4cc(C)nn4C)cccc3C(=O)N([C@H](C)CO)C[C@@H]2C)cc1 | · | · | – | – | · | ·
CCN(CCCNC(=O)C1CCC(=O)N1Cc1ccc(C)cc1)c1cccc(C)c1 (stereo unspecified) | 99 | – | – | – | – | –
COc1ccc(NC(=S)NN(C)C(=S)Nc2ccc(OC)cc2)cc1 | 99 | – | · | · | – | –
CCOC(=O)c1cc(NC(=O)c2cccs2)ccc1N1CCOCC1 | – | – | – | · | – | –
COc1ccc(/C(=N/Nc2ncnc3ccccc23)C(=O)O)cc1 | – | – | – | – | – | 60.1
C[C@@H]1CN([C@@H](C)CO)C(=O)c2cc(C#C[C@@H](C)O)cnc2O[C@@H]1CN(C)CC1CCOCC1 | · | · | – | – | · | –
Cn1ccnc1SCc1cn2ccccc2n1 | 94.3 | – | · | – | – | –
COc1cc(/C=N/N2C(=O)C3C4C=CC(CC4)C3C2=O)ccc1O (stereo unspecified) | 90 | – | – | · | – | –
